This test has as its system astro (control astrocytes). Put plainly: Drug repurposing screens with cells derived from glioblastoma tumor samples (AID 1345199). Note: nearly all actives have a fitted effect of over 40% in size. The following applies: viability, ATP luminescence, 48 h; series mostly up to 45.9 µM. The procedure, abridged:
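Four patient lines of CD133+ GBM neurospheres were screened at several concentrations; hits were retested in those lines plus three slower-growing GBM lines, using 48-hour treatment and ATP-based viability.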

This is an account of results in PubChem BioAssay (NCATS).

Records with an inconclusive call do not appear. Where a call stands in place of a potency, no number is given. Active and inactive are the calls of the source. Calls come from the whole dose curve; as a rule, active = well fitted inhibition curve with a large enough effect; inconclusive = small, poorly fitted or top-dose-only effect; inactive = flat fitted curve, though single readings scatter. Non-standard residues stand in square brackets, D forms with d. Residues, ends and D or L forms follow the SMILES beside them. *: point of attachment. Sta = CC(C)C[C@H](N)[C@@H](O)CC(=O)O; Isovaleryl = CC(C)CC(=O)*
Potency is the fitted concentration of half-maximal effect.

As for `O=C(CS(=O)Cc1ccco1)NCC=CCOc1cc(CN2CCCCC2)ccn1` (stereo not drawn), the Potency entry is “inactive”.

Take `Nc1cccc2c1CN(C1CCC(=O)NC1=O)C2=O` (stereo not drawn): the Potency result was “inactive”.

For `C[C@]12CCC(=O)C=C1CC[C@@H]1[C@H]2[C@@H](O)C[C@@]2(C)[C@H]1CC[C@]2(O)C(=O)CO`, the Potency entry was “inactive”.

On to `C=CCc1cc(OC)c(O)c(C(=O)NCCO)c1`, for which the Potency result was “inactive”.

For `Cc1cccc(C)c1OCC(=O)N[C@@H](Cc1ccccc1)[C@@H](O)C[C@H](Cc1ccccc1)NC(=O)[C@H](C(C)C)N1CCCNC1=O`, the Potency entry is “inactive”.

With `COc1ccc(C2(C#N)CCC(C(=O)O)CC2)cc1OC1CCCC1` (stereo not drawn), the Potency result was “inactive”.

Take `CN(C)c1ccc(O)c2c1C[C@H]1C[C@H]3[C@H](N(C)C)C(=O)C(C(N)=O)=C(O)[C@@]3(O)C(=O)C1=C2O`: the Potency result was “inactive”.

In the case of `CCN(CC)CCOc1ccc(Cc2ccccc2)cc1`, the Potency was 22.4 µM (active).

Turning to `CC(C)[N+]1(C)[C@@H]2CC[C@H]1CC(OC(=O)C(CO)c1ccccc1)C2` (stereo partly drawn), the Potency entry was “inactive”.

Turning to `O=C(OC1C[C@H]2CC[C@@H](C1)[N+]21CCCC1)C(O)(c1ccccc1)c1ccccc1` (stereo partly drawn), the Potency result was “inactive”.

`CC(C)c1nc(CN(C)C(=O)N[C@H](C(=O)N[C@@H](Cc2ccccc2)C[C@H](O)[C@H](Cc2ccccc2)NC(=O)OCc2cncs2)C(C)C)cs1`: the Potency entry was “inactive”.

As for `CN(C)C(=O)COC(=O)Cc1ccc(OC(=O)c2ccc(N=C(N)N)cc2)cc1`, the Potency entry was “inactive”.

`Cc1ccc(NC(=O)c2ccc(CN3CCN(C)CC3)cc2)cc1Nc1nccc(-c2cccnc2)n1`: the Potency was 20 µM (active).

On to `O=C(O)c1cn(-c2ccc(F)cc2)c2cc(N3CCNCC3)c(F)cc2c1=O`, for which the Potency entry was “inactive”.

As to `CC(C)CC(=O)N[C@H](C(=O)N[C@H](C(=O)N[C@@H](CC(C)C)[C@@H](O)CC(=O)N[C@@H](C)C(=O)N[C@@H](CC(C)C)[C@@H](O)CC(=O)O)C(C)C)C(C)C` (Isovaleryl-VV[Sta]A[Sta]-OH), the Potency result was “inactive”.

Regarding `NC(=O)Cc1cccc(C(=O)c2ccccc2)c1N`, the Potency result is “inactive”.

Regarding `CCc1nc(N)nc(N)c1-c1ccc(Cl)cc1`, the Potency entry is “inactive”.

In the case of `S=c1nc[nH]c2nc[nH]c12`, the Potency entry is “inactive”.
